# Assay results from PubChem BioAssay (EPA / NIEHS).
# “And” between values parts separate entries of the source, which are not always exact repeats. Equal entries are not always repeated. Inconclusive results are not listed. More than one record can exist for a structure, and the calls need not agree. The source made the active and inactive calls. How the source made its calls, unless noted: active means hit-call score of the fitted dose curve at least 0.9, where 1 is the maximum; inactive means score below 0.9.
# Key:
# [1] = CCTE_Simmons_MITO_basal_resp_rate: CCTE's HepG2 Seahorse XF Respirometric Screening Assay at Basal Respiratory State, Simmons Lab (AID 2284001); details: actives raise or lower the signal
# Summary of the method: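 Basal-phase OCR of HepG2 cells on a Seahorse XF96, analysed by bidirectional fit relative to DMSO vehicle; chemicals at 7 concentrations, 125 nM–100 uM final; three biological replicates; fenpyroximate and 2,4-dinitrophenol positive controls.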
# [2] = CCTE_Simmons_MITO_max_resp_rate: CCTE's HepG2 Seahorse XF Respirometric Screening Assay at Maximal Respiratory State [uncoupled], Simmons Lab (AID 2284002); details: actives raise or lower the signal
# Summary of the method: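 HepG2 oxygen consumption measured on Seahorse XF after FCCP uncoupling, following test compound injection; 7 concentrations from 125 nM to 100 uM final. Readings every 6 min over 72 min, three biological replicates; bidirectional fit versus DMSO.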
# [3] = CCTE_Simmons_MITO_inhib_resp_rate: CCTE's HepG2 Seahorse XF Respirometric Screening Assay at Inhibited Respiratory State [full ETC block], Simmons Lab (AID 2284006); details: actives raise or lower the signal
# Summary of the method: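 Seahorse respirometry, HepG2, 72 min total, 6-min mix/measure cycles. Cpd 125 nM–100 uM final ×7, n=3 biological. Sequential FCCP, rotenone/antimycin A; inhibited-respiration OCR, bidirectional fit vs DMSO.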
# [4] = CCTE_Shafer_MEA_acute_spike_number: CCTE's Neural Acute Assay for Total Number of Spikes, Shafer Lab (AID 2284008);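 further: curve fitted for decrease in spike count so AC50 reflects inhibitors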
# Summary of the method: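 Rat primary cortical neurons on 48-well MEA plates, DIV 13 or 15, at 37 C. 40 min baseline then 40 min with compound (0.03-40 uM); spikes detected at 8x rms noise, expressed as percent change from baseline.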
# [5] = CCTE_Shafer_MEA_acute_firing_rate_mean: CCTE's Neural Acute Assay for Mean Firing Rate, Shafer Lab (AID 2284009);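 further: analyzed for loss of signal so actives lower firing rate relative to DMSO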
# Summary of the method: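 Rat cortical neuron cultures matured to DIV 13 or 15, equilibrated 20 min at 37 C, then recorded 40 min for baseline. Compound (0.03-40 uM) added and a further 40 min recorded; percent change in mean firing rate calculated per well.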
# [6] = CCTE_Harrill_HTTr_Viability_MCF7: CCTE's 6-hour Cell Viability Assessment for the High-Throughput Transcriptomics (HTTr) Platform, in MCF-7 cells cultured in DMEM + 10% fetal bovine serum, Harrill Lab (AID 2284010)
# Summary of the method: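 Read-out is propidium iodide gain of signal by high-content imaging, reflecting membrane integrity loss. Measurements are taken 6 h after dosing, eight concentrations per chemical, with DMSO serving as baseline for bidirectional curve fitting.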
# [7] = CCTE_Harrill_HTTr_CellCount_MCF7: CCTE's Cell Proliferation Assessment for the High-Throughput Transcriptomics (HTTr) Platform, Harrill Lab (AID 2284012; active means hit-call score of the fitted dose curve at least 0.9, where 1 is the maximum;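 further: cells exposed to compound for six hours; intended direction is loss of nuclei count meaning fewer cells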)
# Summary of the method: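 Cell count served as viability reporter: loss of Hoechst-stained nuclei, counted by high content imaging, marks decreased growth or survival. Exposure was 6 h in MCF-7 cells across eight concentrations, with DMSO as baseline.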
# [8] = CCTE_Shafer_MEA_acute_burst_duration_mean: CCTE's Neural Acute Assay for Mean Burst Duration, Shafer Lab (AID 2284014);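 further: hits are decreases in mean burst duration relative to DMSO controls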
# Summary of the method: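 Rat cortical cultures, DIV 13/15; 40 min baseline, then 40 min with compound (0.03-40 uM), 37 C. Spikes: 300-5000 Hz band-pass, 8x rms threshold. Read-out: % change in mean single-electrode burst duration, DMSO-referenced, loss direction.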
# [9] = CCTE_Shafer_MEA_acute_per_burst_spike_number_mean: CCTE's Neural Acute Assay for Average Number of Spikes Per Burst, Shafer Lab (AID 2284015);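 further: hits are decreases in mean spikes per burst versus baseline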
# Summary of the method: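 Primary rat cortical neurons on 48-well MEA plates, treated on DIV 13 or 15 at 0.03-40 uM. Spontaneous activity recorded 40 min before and 40 min after compound at 37 C; percent change in mean spikes per single-electrode burst per well, fitted in the loss direction versus DMSO.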
# [10] = CCTE_Shafer_MEA_acute_interburst_interval_mean: CCTE's Neural Acute Assay for Mean Interburst Interval, Shafer Lab (AID 2284016);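 further: percent change of mean interburst interval versus each well's own pre-dose baseline; curves fitted for decrease in interburst interval relative to DMSO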
# Summary of the method: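 Primary rat cortical neurons on 16-electrode MEA wells were recorded 40 min at baseline on DIV 13 or 15, then 40 min after compound (0.03-40 uM), at 37 C. Value is percent change in mean interburst interval per well, DMSO as negative control.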
# [11] = CCTE_Shafer_MEA_acute_burst_percentage_mean: CCTE's Neural Acute Assay for Percentage of Spikes in a Burst, Shafer Lab (AID 2284017);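 further: curve fitted for loss of signal so potency reflects decreased burst percentage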
# Summary of the method: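 Primary rat cortical neurons on 16-electrode MEA wells; 40 min baseline recorded at DIV 13 or 15, then 40 min after compound (0.03-40 uM) at 37 C. Well-mean fraction of spikes in single-electrode bursts; percent change from baseline, DMSO as negative control.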
# [12] = CCTE_Shafer_MEA_acute_burst_percentage_std: CCTE's Neural Acute Assay for Standard Deviation of Burst Percentage, Shafer Lab (AID 2284018);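 further: fitted in the negative direction so actives lower burst percentage SD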
# Summary of the method: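 Rat primary cortical neurons on 48-well MEAs, DIV 13 or 15, 37 C. 40-min baseline then 40-min recording with compound (0.03-40 uM); well-level SD of per-electrode burst spike percentage, expressed as percent change from baseline.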
# [13] = CCTE_Shafer_MEA_acute_per_network_burst_spike_number_mean: CCTE's Neural Acute Assay for Average Number of Spikes in a Network Burst, Shafer Lab (AID 2284019);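 on AC50: curve fitted for loss of signal so actives reduce spikes per network burst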
# Summary of the method: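 Rat cortical cultures, DIV 13/15; spike threshold 8x rms noise, 300-5000 Hz band-pass, 12.5 kHz sampling; wells need >/= 10 active electrodes. Compound 0.03-40 uM, 40 min, 37 C; % change vs own baseline, DMSO negative control.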
# [14] = CCTE_Shafer_MEA_acute_per_network_burst_spike_number_std: CCTE's Neural Acute Assay for Standard Deviation of Number of Spikes in a Network Burst, Shafer Lab (AID 2284020);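 further: fitted for decrease in spike-number SD versus DMSO so actives lower it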
# Summary of the method: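 Rat cortical cultures, DIV 13/15, 37 C; 20-min stabilisation, 40-min baseline, compound 0.03-40 uM, 40-min re-record. Spikes detected at 8x rms noise (300-5000 Hz band-pass). Readout: % change from baseline in per-burst spike-number SD.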
# [15] = CCTE_Shafer_MEA_acute_per_network_burst_electrodes_number_mean: CCTE's Neural Acute Assay for Mean Number of Electrodes in a Network Burst, Shafer Lab (AID 2284021);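 further: curves fitted for decreases only so hits reduce electrodes per burst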
# Summary of the method: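 Rat primary cortical neurons on 48-well MEAs, DIV 13 or 15, were treated at 0.03-40 uM. Spikes were detected at 8x rms noise and recorded at 37 C. The mean electrodes per network burst in a 40 min exposure recording was expressed as percent change from a 40 min baseline.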
# [16] = CCTE_Shafer_MEA_acute_network_burst_percentage: CCTE's Neural Acute Assay for Percentage of Network Bursts, Shafer Lab (AID 2284022);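 further: curves fitted for loss so actives lower network burst percentage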
# Summary of the method: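 Rat primary cortical neuron networks on 48-well MEA plates, DIV 13 or 15, treated acutely with compound (0.03-40 uM, at least three wells). Percent of spikes within network bursts compared between 40-min recordings before and during exposure at 37 C, expressed as percent change.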
# [17] = CCTE_Shafer_MEA_acute_cross_correlation_area: CCTE's Neural Acute Assay for Area of Cross Correlation, Shafer Lab (AID 2284024);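 further: curves fitted for loss of cross-correlation area so actives lower synchrony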
# Summary of the method: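 Rat primary cortical neurons on 48-well MEA, DIV 13 or 15; compounds 0.03-40 uM. Baseline and post-exposure 40 min recordings at 37 C; percent change in area under pooled inter-electrode cross-correlation near zero lag, relative to DMSO.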
# [18] = CCTE_Harrill_HTTr_Apoptosis_MCF7: CCTE's 6-hour Apoptosis Assessment for the High-Throughput Transcriptomics (HTTr) Platform, in MCF-7 cells cultured in DMEM + 10% fetal bovine serum, Harrill Lab (AID 2284011)
# Summary of the method: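 MCF-7 cells in DMEM + 10% FBS exposed 6 h to chemicals over an eight-point dilution series. Caspase-3/7 activation imaged by high-content CellEvent Green staining; fitted bidirectionally versus DMSO.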
smiles,measurement,setting,value
N#Cc1nn(-c2c(Cl)cc(C(F)(F)F)cc2Cl)c(N)c1S(=O)C(F)(F)F (centres undefined),outcome,[1],inactive
same,outcome,[2],inactive
same,outcome,[3],inactive
same,AC50,[4],10.3 µM (active) and 9.11 µM (active)
same,AC50,[5],10.3 µM (active) and 9.11 µM (active)
same,outcome,[6],inactive
same,outcome,[7],inactive
same,outcome,[8],inactive
same,AC50,[9],1.87 µM (active)
same,outcome,[9],inactive
same,AC50,[10],8.32 µM (active)
same,outcome,[10],inactive
same,AC50,[11],33.4 µM (active) and 24.2 µM (active)
same,AC50,[12],36.5 µM (active) and 3.5 µM (active)
same,AC50,[13],1.59 µM (active) and 666 nM (active)
same,outcome,[14],inactive
same,AC50,[15],1.36 µM (active) and 1.28 µM (active)
same,outcome,[16],inactive
same,outcome,[17],inactive
CC(C)(C)c1ccc(CSc2cnn(C(C)(C)C)c(=O)c2Cl)cc1,AC50,[1],0.96 µM (active)
same,AC50,[2],0.655 µM (active)
same,AC50,[3],0.359 µM (active)
same,AC50,[4],0.0249 µM (active)
same,AC50,[5],0.0249 µM (active)
same,outcome,[6],inactive
same,AC50,[8],5.1 µM (active)
same,AC50,[9],3.63 µM (active)
same,AC50,[10],0.492 µM (active)
same,AC50,[11],2.67 µM (active)
same,outcome,[12],inactive
same,AC50,[13],1.64 µM (active)
same,AC50,[14],2.12 µM (active)
same,AC50,[15],1.37 µM (active)
same,AC50,[16],3.29 µM (active)
same,AC50,[17],0.0277 µM (active)
COC(=O)N(OC)c1ccccc1COc1ccn(-c2ccc(Cl)cc2)n1,AC50,[1],2.05 µM (active)
same,AC50,[2],1.7 µM (active)
same,AC50,[3],1.69 µM (active)
same,AC50,[4],0.0781 µM (active)
same,AC50,[5],0.0783 µM (active)
same,outcome,[6],inactive
same,outcome,[8],inactive
same,AC50,[9],2.16 µM (active)
same,outcome,[10],inactive
same,AC50,[11],0.976 µM (active)
same,AC50,[12],0.0765 µM (active)
same,outcome,[13],inactive
same,outcome,[14],inactive
same,outcome,[15],inactive
same,AC50,[16],0.113 µM (active)
same,AC50,[17],0.0374 µM (active)
C=CCC1=C(C)[C@@H](OC(=O)[C@@H]2[C@@H](C=C(C)C)C2(C)C)CC1=O,AC50,[2],47.4 µM (active)
same,outcome,[3],inactive
same,AC50,[4],4.06 µM (active)
same,AC50,[5],4.06 µM (active)
same,outcome,[6],inactive
same,outcome,[8],inactive
same,outcome,[9],inactive
same,outcome,[10],inactive
same,AC50,[11],36.5 µM (active)
same,outcome,[12],inactive
same,outcome,[13],inactive
same,outcome,[14],inactive
same,AC50,[15],10.8 µM (active)
same,AC50,[16],31 µM (active)
same,outcome,[17],inactive
CC1=C(C(=O)Nc2ccccc2)SCCO1,outcome,[2],inactive
same,outcome,[3],inactive
same,outcome,[6],inactive
same,outcome,[7],inactive
CC1COC(Cn2cncn2)(c2ccc(Oc3ccc(Cl)cc3)cc2Cl)O1 (centres undefined),AC50,[1],6.1 µM (active)
same,AC50,[2],6.64 µM (active)
same,AC50,[3],6.05 µM (active)
same,AC50,[4],3.53 µM (active)
same,AC50,[5],3.53 µM (active)
same,outcome,[6],inactive
same,outcome,[18],inactive
same,outcome,[7],inactive
same,outcome,[8],inactive
same,outcome,[9],inactive
same,outcome,[10],inactive
same,AC50,[11],4.77 µM (active)
same,AC50,[12],36.6 µM (active)
same,outcome,[13],inactive
same,AC50,[14],3.5 µM (active)
same,outcome,[15],inactive
same,outcome,[16],inactive
same,outcome,[17],inactive
C#CCOS(=O)OC1CCCCC1Oc1ccc(C(C)(C)C)cc1 (centres undefined),AC50,[1],15.5 µM (active)
same,AC50,[2],11.3 µM (active)
same,outcome,[3],inactive
same,AC50,[4],9.46 µM (active)
same,AC50,[5],9.48 µM (active)
same,outcome,[6],inactive
same,outcome,[18],inactive
same,outcome,[7],inactive
same,outcome,[8],inactive
same,AC50,[9],33.6 µM (active)
same,outcome,[10],inactive
same,AC50,[11],32 µM (active)
same,AC50,[12],34.6 µM (active)
same,outcome,[13],inactive
same,outcome,[14],inactive
same,outcome,[15],inactive
same,outcome,[16],inactive
same,outcome,[17],inactive
CCCCNC(=O)OCC#CI,AC50,[1],14.3 µM (active)
same,AC50,[2],91.7 µM (active)
same,outcome,[3],inactive
same,AC50,[4],10.2 µM (active)
same,AC50,[5],10.2 µM (active)
same,outcome,[6],inactive
same,outcome,[18],inactive
same,outcome,[7],inactive
same,outcome,[8],inactive
same,outcome,[9],inactive
same,AC50,[10],31.4 µM (active)
same,AC50,[11],20 µM (active)
same,outcome,[12],inactive
same,outcome,[13],inactive
same,AC50,[14],6.46 µM (active)
same,AC50,[15],20 µM (active)
same,AC50,[16],37.1 µM (active)
same,outcome,[17],inactive
